Results filed as inconclusive are left out. Calls of active or inactive are those of the source. Unless noted, calls come from the whole dose curve; as a rule, active = well fitted curve in the direction sought with a large enough effect in the repeat runs; inconclusive = weak or mixed curves; inactive = no such curve, though single readings can be large; an effect the other way counts as inactive or inconclusive.

Assay [1] can be described thus: qHTS assay to identify small molecule antagonists of the retinoid acid receptor (RAR) signaling pathway - cell viability counter screen (AID 1159551). Note: nearly all actives have a fitted effect of over 35% in size. Note: potency is the fitted concentration of half-maximal effect. The settings on record: C3RL4 cells viability, ATP luminescence (CellTiter-Glo), 6 h; series mostly up to 92.4 µM. The procedure, abridged:
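Measured by luminescent ATP detection, viability reflects C3RL4 cells treated 6 h at 37 C with test chemicals in the presence of 1 uM (final) retinol.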
In general terms: qHTS replaces the single test concentration by a dilution series.

The nature of assay [2]: qHTS assay to identify small molecule antagonists of the retinoic acid receptor (RAR) signaling pathway (AID 1159552; note: nearly all actives have a fitted effect of over 50% in size; note: potency is the fitted concentration of half-maximal effect). The settings on record: C3RL4 RARE luciferase reporter, retinol-stimulated, 6 h; series mostly up to 92.4 µM. The procedure, abridged: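 Using a RARE-driven luciferase construct in C3RL4 cells, retinol at 1 uM final provided the agonist stimulus while compounds were co-applied. After 6 hours at 37 C, luminescence was recorded to flag inhibitors of retinol signaling.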

Assay [3] can be described thus: qHTS assay to identify small molecule agonists of the retinoic acid receptor (RAR) signaling pathway (AID 1159553). Note: potency is the fitted concentration of half-maximal effect. Particulars: C3RL4 RARE luciferase reporter, agonist, 6 h; series mostly up to 73.3 µM. The procedure, abridged: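 6 hr compound exposure (DMSO vehicle) of overnight-plated C3RL4 RARE-luc cells at 37 C; luminescence quantified after 30 min RT with luciferase reagent.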

Assay [4] can be described thus: qHTS assay to identify small molecule antagonists of the estrogen related receptor (ERR) signaling pathway - cell viability counter screen (AID 1224818). Particulars: ERR reporter cell line viability counter screen; series mostly up to 46.1 µM. The procedure, abridged:
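Compounds dissolved in DMSO were applied to ERR cells seeded at 2,000 per well 6 h earlier. Cell viability followed 17.5 h later via 30-min CellTiter-Fluor fluorescence.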

A short description of assay [5]: qHTS assay to identify small molecule antagonists of the estrogen related receptor (ERR) signaling pathway (AID 1224819; note: nearly all actives have a fitted effect of over 50% in size; note: potency is the fitted concentration of half-maximal effect). Particulars: ERR reporter cell line, luciferase inhibition; series mostly up to 46.1 µM. A digest of the protocol:
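Compounds dissolved in DMSO were pin-transferred onto ERR cells that had been plated 6 h earlier, and cells were then incubated 18 h at 37 C; signal was luciferase luminescence via One-Glo.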

A short description of assay [6]: qHTS assay to identify small molecule agonists of the estrogen related receptor (ERR) signaling pathway (AID 1224820). Particulars: ERR reporter cell line, luciferase agonist mode; series mostly up to 46.1 µM. The procedure, abridged:
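An ERR cell line provided by NTP was seeded at 2,000 cells per well and allowed to settle for 6 h before compounds in DMSO were added. After 18 h at 37 C, luciferase activity was measured by One-Glo luminescence.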

Assay [7] relates to estrogen-related receptor alpha (ERRalpha) with PGC-1alpha coactivator, human. Kind of assay: qHTS assay to identify small molecule antagonists of the estrogen related receptor signaling pathway with the pleiotropic PPARgamma coactivator (PGC) (AID 1224821; calls by dose curve;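 note: lower luminescence signal means antagonism of PGC/ERR signalling; nearly all actives have a fitted effect of over 50% in size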). Particulars: ERR/PGC reporter cell line, luciferase, antagonist mode; series mostly up to 46.1 µM. The procedure, abridged:
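A PGC/ERR cell line supplied by NTP is seeded, allowed 6 h at 37 C, and treated with test compounds in DMSO for 18 h. Signal is then measured as luciferase luminescence using One-Glo.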

The nature of assay [8]: qHTS assay to identify small molecule antagonists of the estrogen related receptor signaling pathway with the pleiotropic PPARgamma coactivator (PGC) cell viability counter screen (AID 1224822). The settings on record: ERR/PGC reporter cell line viability counter screen; series mostly up to 46.1 µM. The procedure, abridged: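 Counter screen for cell viability: PGC/ERR cells, 6 h pre-incubation after plating, 17.5 h compound exposure at 37 C, fluorescence from CellTiter-Fluor after 30 min.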

Assay [9] can be described thus: qHTS assay to identify small molecule agonists of the estrogen related receptor signaling pathway with the pleiotropic PPARgamma coactivator (PGC) (AID 1224823). Particulars: ERR/PGC reporter cell line, luciferase agonist mode; series mostly up to 46.1 µM. A digest of the protocol: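 Compounds dissolved in DMSO are added by pin tool to PGC/ERR cells that have settled for 6 h, and incubation continues 18 h at 37 C. Reporter output is measured as One-Glo luminescence.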

As for `COC(=O)[C@@H]1CC2=CC(=O)CC[C@]2(C)[C@@]23O[C@@H]2C[C@@]2(C)[C@@H](CC[C@@]24CCC(=O)O4)[C@H]13`, the Potency result in assay [1], in assay [2] and in assay [3] was “inactive” each time.

`C[Si](NC1CCCCC1)(NC1CCCCC1)NC1CCCCC1`: the Potency result in assay [1], in assay [2] and in assay [3] was “inactive” in each case.

For the molecule `CNCCCC1c2ccccc2C=Cc2ccccc21`, the Potency result in assay [1], in assay [5] and in assay [7] was “inactive” in each case. For the same molecule, the Potency in assay [2] is 23.7 µM (active). For the same molecule, the molecule was classed as inactive in assay [4] and in [6].

With `O=C(CCCCCCC(=O)Nc1ccccc1)NO`, the Potency entry in [1] was “inactive”.

Consider `CCOC(=O)c1ccccc1C`, for which the Potency result in [1], in assay [2] and in assay [3] was “inactive” throughout.

`C=CCNc1nc(NCC=C)nc(N2CCN(C(c3ccc(F)cc3)c3ccc(F)cc3)CC2)n1`: the Potency result in [1], in assay [2] and in [3] was “inactive” in each case.

For the molecule `CC1CC(=O)NN=C1c1ccc(NCC(C)(C)NCC(O)COc2cc(Cl)ccc2C#N)cc1` (stereo not given), the Potency entry in [1], in assay [2] and in assay [3] was “inactive” each time.

Consider `CCc1nn(CCCN2CCN(c3cccc(Cl)c3)CC2)c(=O)n1CCOc1ccccc1`, for which, in [1], the Potency result was “inactive”.

As to `CC1CC(O)CC(C)(C)C1` (stereo not given), the Potency entry in assay [1], in assay [2] and in assay [3] was “inactive” each time.

As for `Fc1ccccc1[C@@H](F)COC1CCC(Nc2ncnc3[nH]ncc23)CC1` (stereo not given in full), the Potency result in assay [2] and in [3] was “inactive” in each case.

As to `C(=C\c1ccccc1)/CN1CCN(C(c2ccccc2)c2ccccc2)CC1`, the result in assay [4] and in [8] was inactive.

In the case of `Cc1cc2nc3ccc(=[N+](C)C)cc-3sc2cc1N`, the Potency in assay [1] is 26.6 µM (active); in assay [3] it was 1.88 µM (active). Moreover, the Potency result in [2] is “inactive”.

For the molecule `Cc1cc(O)c(C(C)C)cc1Cl`, the Potency entry in [1], in [2] and in [3] was “inactive” throughout.

Consider `COc1cc2c(N3CCN(C(=O)Nc4ccc(OC(C)C)cc4)CC3)ncnc2cc1OCCCN1CCCCC1`, for which the Potency entry in [1] and in [3] was “inactive” each time.

As for `CCCCC1C(=O)N(c2ccccc2)N(c2ccc(O)cc2)C1=O` (stereo not given), the Potency result in assay [2] was “inactive”.

As for `CCCCC/C(=C\c1ccccc1)CO`, the Potency entry in [1], in assay [2] and in [3] was “inactive” throughout.

On to `CCOC(=O)N1CCC(n2c(=O)[nH]c3cc(Cl)ccc32)CC1`, for which the Potency entry in [1], in assay [2] and in assay [3] was “inactive” each time.

Take `CCNC(=O)N1CCN(CCCC(c2ccc(F)cc2)c2ccc(F)cc2)CC1`: the Potency entry in [1], in assay [3] and in assay [9] was “inactive” each time. Further, the Potency in [5] was 8.1 µM (active). In addition, in assay [6], the result was inactive.

Source of the values: PubChem BioAssay (Tox21).
